From PubChem
The sample as a whole holds a higher share of hits than the screen did.
GC-A act: GC-A stimulated cGMP production enhancers – HEK293 GC-A cells, cGMP TR-FRET, EC30 ANP, primary screen. 0% at EC30 ANP, 100% saturating ANP. actives 0.14% (n = 370,000). activation, % at 10 µM. Atrial natriuretic peptide receptor 1 (Homo sapiens), P16066; in the data active = activation above about 40%
Target sequence (P16066 whole entry, looked up): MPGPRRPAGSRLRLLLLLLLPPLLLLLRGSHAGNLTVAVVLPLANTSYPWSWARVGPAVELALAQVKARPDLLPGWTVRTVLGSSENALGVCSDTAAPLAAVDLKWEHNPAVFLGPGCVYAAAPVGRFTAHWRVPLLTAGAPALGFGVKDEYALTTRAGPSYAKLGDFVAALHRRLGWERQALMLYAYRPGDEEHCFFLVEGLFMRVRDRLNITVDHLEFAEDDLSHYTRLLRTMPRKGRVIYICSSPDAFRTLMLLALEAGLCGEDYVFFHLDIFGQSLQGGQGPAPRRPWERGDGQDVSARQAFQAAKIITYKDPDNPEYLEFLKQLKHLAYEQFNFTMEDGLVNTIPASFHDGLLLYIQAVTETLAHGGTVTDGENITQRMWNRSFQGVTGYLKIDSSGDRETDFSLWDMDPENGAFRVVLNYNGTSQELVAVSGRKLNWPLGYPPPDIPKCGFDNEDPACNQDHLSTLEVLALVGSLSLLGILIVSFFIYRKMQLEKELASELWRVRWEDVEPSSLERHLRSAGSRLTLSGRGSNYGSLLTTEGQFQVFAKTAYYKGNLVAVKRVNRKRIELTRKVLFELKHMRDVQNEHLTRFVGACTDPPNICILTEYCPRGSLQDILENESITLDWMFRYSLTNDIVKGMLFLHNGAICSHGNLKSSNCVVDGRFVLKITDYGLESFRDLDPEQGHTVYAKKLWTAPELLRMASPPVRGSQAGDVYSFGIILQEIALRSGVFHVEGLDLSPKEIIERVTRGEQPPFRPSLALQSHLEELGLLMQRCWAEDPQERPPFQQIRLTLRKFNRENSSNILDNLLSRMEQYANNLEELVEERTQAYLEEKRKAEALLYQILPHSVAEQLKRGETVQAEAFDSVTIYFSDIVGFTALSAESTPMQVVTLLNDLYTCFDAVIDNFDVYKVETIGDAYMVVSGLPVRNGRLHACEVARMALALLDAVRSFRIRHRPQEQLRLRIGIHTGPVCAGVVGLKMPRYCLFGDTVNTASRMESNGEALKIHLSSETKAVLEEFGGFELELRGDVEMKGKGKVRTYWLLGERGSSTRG
HDAC3 inhib: HDAC3 deacetylase inhibitors, primary screen, biochemical, fluorescence, cell-free homogeneous; actives 0.15% (n = 320,000); AID 2718, 2010; Histone deacetylase 3 (Homo sapiens), O15379; inhibition, % at 8.3 µM; recombinant HDAC3, fluorogenic peptide/trypsin coupled; in the data active = inhibition above about 26%, passing the limit was not always enough
ALR H2O2 inh: inhibitors of human ALR sulfhydryl oxidase, primary screen, biochemical, H2O2 detection, HRP-luminol luminescence, single point. actives 3.8% (n = 290,000). purified ALR, DTT oxidation. AID 485317, 2010. FAD-linked sulfhydryl oxidase ALR (Homo sapiens), P55789. inhibition, % (no concentration beside the values);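 active = mean replicate inhibition above about 79%, with every replicate also reaching it, limit read from the data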
GC-B act: human GC-B receptor activators, primary screen, HEK293 GC-B cells, cGMP TR-FRET, EC30 CNP; Atrial natriuretic peptide receptor 2 (Homo sapiens), P20594; 0% at EC30 CNP, 100% saturating CNP; activation, % at 10 µM; actives 0.11% (n = 370,000); AID 1920062, 2024;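 active = activation at 10 µM reaching about 35% in either raw or pattern-adjusted values, limit read from the data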
* hit, by the source's call; x = not tested or not shown.

SMILES | GC-A act | HDAC3 inhib | ALR H2O2 inh | GC-B act
Oc1ccc(C[C@H]2NCCc3cc(O)c(O)cc32)cc1O | -1.2 | -0.6 | 99.4* | -0.4
O=C(Cc1ccccc1)Oc1cccc(N2C(=O)CCC2=O)c1 | 2.9 | -0.4 | -8.5 | -5.6
CC(=O)OC(C)(C)/C=C/C(=O)[C@](C)(O)C1[C@H](O)C[C@@]2(C)C3CC=C4C(C[C@H](O)C(=O)C4(C)C)[C@]3(C)C(=O)C[C@]12C (stereo partly drawn) | x | 0.4 | 4.3 | x
N#Cc1c(/N=C/c2c(O)n(Cc3ccco3)c(=O)[nH]c2=O)sc2c1CCCC2 | 0.9 | 3.9 | 82.2* | 4.4
CCOC(=O)c1ccccc1NC(=O)c1c(O)[nH]c(=S)[nH]c1=O | 2.7 | 7.1 | 91.6* | 0.4
CCCCCCCCn1sccc1=O | 49.2* | -0.3 | 22.9 | 13.5
CCN1C[C@]2(C)CC[C@H](O)[C@]34C1[C@H](C[C@H]23)[C@@]1(O)C[C@H](OC)[C@H]2C[C@@H]4[C@@H]1C2O (stereo partly drawn) | 3.2 | -3.4 | -12.4 | -4.2
COc1cc2c(cc1O)CC1c3c(cc(O)c(OC)c3-2)CCN1C (stereo not drawn) | -3.7 | -24.7 | 98.9* | 1.5
C[C@H](N)CN1CCc2ccc(Br)cc21 | -7.0 | -14.9 | 99.3* | -10.1
COCCOC(=O)c1c(N)n(Cc2ccc(OC)cc2)c2nc3ccccc3nc12 | 47.3* | -58.0 | x | 46.9*
CN1CCc2nc(SCc3cccc(Br)c3)c(C#N)cc2C1 | -0.2 | -1.3 | 98.9* | -14.7
CC(C)OC1CCCC(O)C1CC(=O)O (stereo not drawn) | 1.4 | -2.5 | -3.1 | 2.7
Cc1[nH]c2ccc(O)cc2c1CCN | -4.3 | -2.2 | 96.1* | -3.5
CC/C(=N\NC(=S)Nc1ccccc1)c1c(O)[nH]c(=O)[nH]c1=O | 6.5 | 4.6 | 99.2* | 5.9
C=CCn1c(O)c(C=NCCN2CCOCC2)c(=O)[nH]c1=S | -2.9 | 2.0 | -3.9 | 0.8
CCN1C(=O)/C(=C/c2ccc3c(c2)CCN3CCCCl)C(=O)NC1=S | -7.3 | 4.5 | 98.1* | -3.7
O=C(CCC(=O)N1CCC2(CC1)OCCO2)Nc1nnc(C(F)(F)F)s1 | -0.5 | -2.6 | -6.7 | 2.3
COCCCn1c(N)c(C(=O)OCCOC)c2nc3ccccc3nc21 | -0.7 | -135.2 | x | 1.3
COc1ccc(N/N=C/c2c(O)n(-c3ccc(C)c(C)c3)c(=O)[nH]c2=O)cc1 | -3.9 | 2.5 | 98.9* | -2.1
COc1ccc(C(=O)CC2(CC(=O)c3ccc(OC)cc3)C(=O)N(C)C(=O)N(C)C2=O)cc1 | -4.1 | 2.6 | 19.3 | 1.6
CCN1CCN(Cc2cc(Br)cc(Br)c2O)CC1 | -2.2 | 1.4 | 98.6* | -0.4
CC(C)(C)N1C(=O)NC(=O)/C(=C\c2ccc3c(c2)CCN3CCCCl)C1=O | 0.9 | -2.7 | 90.2* | -0.9
CC(Cc1ccccc1)/[N+]([O-])=C\c1ccc(C(F)(F)F)cc1 (stereo not drawn) | -4.3 | 0.8 | -5.8 | -1.7
CCCCN1C(=O)/C(=C/c2ccc(N3CCCCCC3)cc2)C(=O)NC1=S | x | 4.1 | 8.6 | x
CNC(=O)Oc1ccc(N(C)C)cc1C(C)C | 4.0 | -2.9 | 92.2* | 2.5
SMILES | GC-A act | HDAC3 inhib | ALR H2O2 inh | GC-B act
Cc1cc(N2CCCCC2)ccc1C=C1C(=O)N(C)C(=S)N(C)C1=O | -0.9 | -5.6 | 89.5* | 4.1
CC(C)N(C(=O)CCl)c1ccccc1 | 4.7 | x | x | 2.5
Cc1c(C(=O)Nc2ccccc2)c2cc(O)ccc2n1Cc1ccccc1 | 61.3* | 4.4 | -7.4 | -2.9
CC(=O)c1c(C)n(CC2CCCO2)c2ccc(O)cc12 (stereo not drawn) | 2.8 | -7.1 | 4.9 | 3.5
Cc1ccc2c(c1)=NC(=O)/C(=C/c1c(O)[nH]c(=O)[nH]c1=O)C=2 | -2.0 | 1.2 | 9.0 | 0.5
COc1ccc(N/N=C/c2c(O)n(-c3cccc(C)c3)c(=O)[nH]c2=O)cc1 | -3.1 | 7.5 | 98.9* | -1.5
Nc1ccc(S(=O)(=O)N2CCCCC2c2cccnc2)cc1 (stereo not drawn) | 1.0 | 3.8 | 90.1* | 4.0
Cc1cccc(N/N=C/c2c(O)[nH]c(=S)[nH]c2=O)c1 | -6.5 | 8.8 | 100.2* | -1.5
N#CC1=C(N)Oc2c(c(=O)oc3ccccc23)C1c1cccnc1 (stereo not drawn) | -4.7 | -4.0 | 23.1 | 2.1
COc1ccc(N=Cc2c(O)n(-c3ccc(C)cc3)c(=O)[nH]c2=O)cc1 | -1.4 | -2.6 | -4.9 | 1.6
O=C1N(c2cccc(Cl)c2)C(c2cccnc2)N2CCCN12 (stereo not drawn) | -1.5 | -0.5 | 0.8 | 10.6
C=C1C(=O)O[C@@H]2C[C@@H](C)[C@@H]3C=CC(=O)[C@@]3(C)[C@@H](OC(=O)CC(=O)O[C@H]3[C@@H]4C(=C)C(=O)O[C@@H]4C[C@@H](C)[C@@H]4C=CC(=O)[C@]43C)[C@H]12 | 22.9 | 2.8 | 6.1 | 19.9
C=CCN1C(=O)c2ccccc2Sc2ccc(C(=O)N3CCC4(CC3)OCCO4)cc21 | 2.8 | 2.0 | 3.7 | 0.8
